Assay results taken from PubChem BioAssay (NCI).
About 79,000 compounds went through this panel and 15% of them were active in at least one assay; those are over-represented in the sample as a whole. Calls of active or inactive are those of the source. Cut-off read from the data, not from the text of the source: active = growth inhibition above about 70%; inactive = the rest.

Key:
[1] = NCI Yeast Anticancer Drug Screen. Data for the rad52 strain (AID 147);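 note: 0% = growth of vehicle-treated control cultures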; details: S. cerevisiae rad52 mutant growth inhibition, hits give high values
How it was run: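 Read-out: growth inhibition versus vehicle-treated controls. Cells were a DNA repair-deficient yeast strain treated with compounds.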

[2] = NCI Yeast Anticancer Drug Screen. Data for the wt1 strain (AID 149);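 note: 0% = growth of vehicle-treated wt1 cultures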; details: S. cerevisiae wt1 strain (SPY 50644) growth inhibition, hits give high values
How it was run: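 Growth inhibition read against vehicle controls after compound exposure of the wt1 yeast strain.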

[3] = NCI Yeast Anticancer Drug Screen. Data for the rad50EPP+ strain (AID 151);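 note: 0% = growth of vehicle-treated control cultures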; details: S. cerevisiae rad50 mutant strain, hits give high values
How it was run: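 Growth inhibition read against vehicle controls in rad50EPP+ yeast, a strain altered in DNA damage repair, after compound exposure.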

[4] = NCI Yeast Anticancer Drug Screen. Data for the mgt1 strain (AID 153); details: S. cerevisiae mgt1 mutant growth inhibition, hits give high values
How it was run: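 mgt1 yeast grown with test compound; read-out is growth inhibition versus vehicle-treated cultures.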

[5] = NCI Yeast Anticancer Drug Screen. Data for the rad50 strain (AID 155);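 note: 0% = growth of vehicle-only cultures of the same strain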; details: S. cerevisiae rad50 strain growth inhibition, hits give high values
How it was run: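 Readout: growth inhibition relative to vehicle-treated cultures. Compound exposure was carried out in a genetically defined yeast strain deficient in DNA damage repair.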

[6] = NCI Yeast Anticancer Drug Screen. Data for the mec2-1 strain (AID 157); details: S. cerevisiae mec2-1 strain, hits give high values
How it was run: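 Yeast mec2-1 mutant treated with compound. Readout: growth inhibition vs vehicle controls.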

[7] = NCI Yeast Anticancer Drug Screen. Data for the rad14 strain (AID 159);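 note: 0% = growth of vehicle-treated control cultures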; details: S. cerevisiae rad14 strain growth inhibition, hits give high values
How it was run: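 Growth inhibition vs vehicle controls; genetically altered yeast strain (DNA damage repair defect) treated with test compounds.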

[8] = NCI Yeast Anticancer Drug Screen. Data for the sgs1 mgt1 strain (AID 161);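 note: 0% = growth of cultures given vehicle only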; details: S. cerevisiae sgs1 mgt1 strain, hits give high values
How it was run: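 Inhibition of yeast growth, normalised to vehicle-treated controls, is reported for a strain bearing genetic alterations in DNA damage repair.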

[9] = NCI Yeast Anticancer Drug Screen. Data for the CLN2oe strain (AID 163);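 note: 0% = growth of vehicle-only control cultures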; details: S. cerevisiae CLN2oe strain, hits give high values
How it was run: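 Read-out: yeast growth inhibition, expressed relative to vehicle-only controls. The strain bears an engineered cell-cycle alteration.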

[10] = NCI Yeast Anticancer Drug Screen. Data for the cln2 rad14 strain (AID 165);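 note: 0% = growth equal to vehicle treated cultures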; details: S. cerevisiae cln2 rad14 strain, hits give high values
How it was run: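 cln2 rad14 yeast strain; compound exposure; growth inhibition read vs vehicle controls.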

[11] = NCI Yeast Anticancer Drug Screen. Data for the bub3 strain (AID 167); details: S. cerevisiae bub3 mutant strain, hits give high values
How it was run: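 Readout: yeast growth inhibition, expressed relative to vehicle-only wells. The test organism is a mutant strain from a panel with lesions in DNA repair or checkpoint genes.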

[12] = NCI Yeast Anticancer Drug Screen. Data for the wt2 strain (AID 169);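 note: 0% = growth of vehicle-treated yeast cultures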; details: S. cerevisiae wt2 strain growth inhibition, hits give high values
How it was run: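 Read-out: growth inhibition versus vehicle-treated control cultures after compound exposure of the yeast strain.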

[13] = NCI Yeast Anticancer Drug Screen. Data for the mlh1 strain (AID 171);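 note: 0% = growth of vehicle-treated control cultures of the same strain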; details: S. cerevisiae mlh1 strain growth inhibition, hits give high values
How it was run: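 Read-out: growth inhibition versus vehicle controls. Strain: engineered yeast with a defined DNA repair or cell cycle defect, compound-treated.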

[14] = NCI Yeast Anticancer Drug Screen. Data for the sgs1 strain (AID 173);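 note: 0% = growth of vehicle-only control cultures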; details: S. cerevisiae sgs1 mutant, hits give high values
How it was run: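 Read-out: yeast growth inhibition relative to vehicle controls, following compound exposure of a strain with a defined DNA repair/cell cycle alteration.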

[15] = NCI Yeast Anticancer Drug Screen. Data for the mlh1 rad18 strain (AID 175); details: S. cerevisiae mlh1 rad18 strain growth inhibition, hits give high values
How it was run: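 Yeast w/ defined DNA-repair lesions; compound exposure; growth vs vehicle controls → % inhibition.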

[16] = NCI Yeast Anticancer Drug Screen. Data for the rad18 strain (AID 177); details: S. cerevisiae rad18 mutant growth inhibition, hits give high values
How it was run: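 Readout: growth inhibition vs vehicle controls. Cells: genetically altered yeast strain, DNA repair defect.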

[17] = at 5.0 µM (retest, dose inferred, filed as 0.5)
[18] = at 50.0 µM (retest, dose inferred, filed as 5.0)

Measured: growth inhibition

CCc1c[n+]([O-])c(C)cc1[N+](=O)[O-]
inactive: [1]; at 1.2 µM 2% | [1]; at 3.7 µM 7% | [1]; at 11.0 µM 21% | [1]; at 33.0 µM 57% | [2]; at 1.2 µM 0% | [2]; at 3.7 µM -1% | [2]; at 11.0 µM 0% | [2]; at 33.0 µM -1% | [2]; at 100.0 µM 13% | [3]; at 1.2 µM -1% | [3]; at 3.7 µM 6% | [3]; at 11.0 µM 25% | [3]; at 33.0 µM 55% | [4]; at 1.2 µM -2% | [4]; at 3.7 µM -2% | [4]; at 11.0 µM -2% | [4]; at 33.0 µM 17% | [4]; at 100.0 µM 22% | [5]; at 1.2 µM 1% | [5]; at 3.7 µM 6% | [5]; [17] 17% | [5]; at 11.0 µM 18% | [5]; at 33.0 µM 53% | [6]; at 1.2 µM -2% | [6]; at 3.7 µM 1% | [6]; [17] -6% | [6]; at 11.0 µM 2% | [6]; at 33.0 µM 27% | [6]; at 50.0 µM 14.9% | [7]; at 1.2 µM 5% | [7]; at 3.7 µM 12% | [7]; at 11.0 µM 48% | [8]; [17] 45% | [9]; at 1.2 µM -2% | [9]; at 3.7 µM -4% | [9]; at 11.0 µM -5% | [9]; at 33.0 µM -14% | [9]; at 100.0 µM -2% | [10]; [17] 21% | [11]; at 1.2 µM -4% | [11]; at 3.7 µM -8% | [11]; [17] 8% | [11]; at 11.0 µM -14% | [11]; at 33.0 µM -20% | [11]; [18] 52% | [11]; at 50.0 µM -29.3% | [11]; at 100.0 µM -2% | [12]; at 1.2 µM 0% | [12]; at 3.7 µM 0% | [12]; at 11.0 µM 2% | [12]; at 33.0 µM 5% | [12]; at 100.0 µM 21% | [13]; at 1.2 µM -1% | [13]; at 3.7 µM -1% | [13]; at 11.0 µM 3% | [13]; at 33.0 µM 7% | [13]; at 100.0 µM 29% | [14]; at 1.2 µM 10% | [14]; at 3.7 µM 31% | [14]; at 11.0 µM 63% | [15]; [17] 58% | [15]; at 50.0 µM 65.9% | [16]; at 1.2 µM 56%
active: [1]; at 100.0 µM 90% | [3]; at 100.0 µM 85% | [5]; [18] 94% | [5]; at 50.0 µM 73.7% | [5]; at 100.0 µM 87% | [6]; [18] 77% | [6]; at 100.0 µM 92% | [7]; at 33.0 µM 94% | [7]; at 100.0 µM 98% | [8]; [18] 95% | [8]; at 50.0 µM 87.5% | [10]; [18] 94% | [10]; at 50.0 µM 88.2% | [14]; at 33.0 µM 85% | [14]; at 100.0 µM 93% | [15]; [18] 96% | [16]; at 3.7 µM 86% | [16]; at 11.0 µM 92% | [16]; at 33.0 µM 95% | [16]; at 100.0 µM 95%

O=C1C=C(c2ccccc2)OC1(c1ccccc1)N1CCOCC1 (stereo unspecified)
active: [1]; at 100.0 µM 98% | [2]; at 100.0 µM 98% | [4]; at 100.0 µM 98% | [5]; at 100.0 µM 98% | [6]; at 100.0 µM 98% | [7]; at 100.0 µM 98% | [8]; [18] 90% | [9]; at 100.0 µM 97% | [11]; at 100.0 µM 98% | [12]; at 100.0 µM 98% | [13]; at 100.0 µM 98% | [14]; at 33.0 µM 76% | [14]; at 100.0 µM 98% | [15]; [18] 75% | [16]; at 100.0 µM 98%
inactive: [1]; at 1.2 µM -1% | [1]; at 3.7 µM -1% | [1]; at 11.0 µM 3% | [1]; at 33.0 µM 16% | [2]; at 1.2 µM -1% | [2]; at 3.7 µM 2% | [2]; at 11.0 µM -4% | [2]; at 33.0 µM -7% | [3]; at 1.2 µM 3% | [3]; at 3.7 µM 7% | [3]; at 11.0 µM 7% | [3]; at 33.0 µM 10% | [3]; at 100.0 µM 17% | [4]; at 1.2 µM -5% | [4]; at 3.7 µM -6% | [4]; at 11.0 µM -4% | [4]; at 33.0 µM 59% | [5]; at 1.2 µM 1% | [5]; at 3.7 µM 4% | [5]; [17] -20% | [5]; at 11.0 µM 1% | [5]; at 33.0 µM 19% | [5]; [18] 69% | [5]; at 50.0 µM -0.2% | [6]; at 1.2 µM -1% | [6]; at 3.7 µM 4% | [6]; [17] -12% | [6]; at 11.0 µM 3% | [6]; at 33.0 µM 8% | [6]; [18] 0% | [6]; at 50.0 µM -5.95% | [7]; at 1.2 µM -2% | [7]; at 3.7 µM -1% | [7]; at 11.0 µM -1% | [7]; at 33.0 µM 9% | [8]; [17] -2% | [8]; at 50.0 µM 55.7% | [9]; at 1.2 µM 1% | [9]; at 3.7 µM -4% | [9]; at 11.0 µM 6% | [9]; at 33.0 µM 0% | [10]; [17] 2% | [10]; [18] 14% | [10]; at 50.0 µM 19.9% | [11]; at 1.2 µM 0% | [11]; at 3.7 µM -1% | [11]; [17] -1% | [11]; at 11.0 µM 4% | [11]; at 33.0 µM 14% | [11]; [18] 44% | [11]; at 50.0 µM -27.7% | [12]; at 1.2 µM 0% | [12]; at 3.7 µM -1% | [12]; at 11.0 µM -3% | [12]; at 33.0 µM 52% | [13]; at 1.2 µM 3% | [13]; at 3.7 µM 1% | [13]; at 11.0 µM -7% | [13]; at 33.0 µM 55% | [14]; at 1.2 µM 0% | [14]; at 3.7 µM 0% | [14]; at 11.0 µM 4% | [15]; [17] -17% | [15]; at 50.0 µM -1.85% | [16]; at 1.2 µM 1% | [16]; at 3.7 µM -4% | [16]; at 11.0 µM -2% | [16]; at 33.0 µM 7%
